# Test results published in PubChem BioAssay.
# Calls of active or inactive are those of the source.
# Tests used:
# [1] = test system: Plasmodium falciparum Sir2 (PF13_0152, Sir2A); assay: pfSir2 binders on small-molecule microarrays, primary screen, biochemical, small-molecule microarray, 635 nm fluorescence (AID 1098); details: small-molecule microarray binding, fluorescence 635 nm; higher = more signal;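 note: score merges spot fluorescence intensity with its signal-to-noise ratio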
# [2] = small-molecule microarray binders of probe aDKK1, primary screen, biochemical, biotinylated probe, 635/667 nm fluorescence (AID 1099); details: higher = more signal;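 note: score merges 667nm spot fluorescence with signal to noise across triplicate slides; reference of the scale not given here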
# [3] = small-molecule microarray binders of probe aCHRDL2, primary screen, biochemical, biotinylated probe, 635/667 nm fluorescence (AID 1100); details: higher = more signal
# [4] = splicing luciferase reporter signal modulators, primary screen, spliceosome inhibition project, cell-based, HEK293, splice +/- reporter (AID 1101); details: luminescence, 24 h, higher = more signal, called active from +8 up or from −8 down;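 note: HEK293 cells carrying a splicing-competent luciferase reporter gene; test concentration not given here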
# [5] = target: Fibroblast growth factor 10 (Homo sapiens) (UniProt O15520); assay: FGF10 binders on small-molecule microarrays, primary screen, biochemical, small-molecule microarray, 635 nm fluorescence (AID 1102); details: FGF10 binding, fluorescence 635 nm, higher = more signal
# Chain of Fibroblast growth factor 10 (Homo sapiens) (O15520 whole entry, looked up): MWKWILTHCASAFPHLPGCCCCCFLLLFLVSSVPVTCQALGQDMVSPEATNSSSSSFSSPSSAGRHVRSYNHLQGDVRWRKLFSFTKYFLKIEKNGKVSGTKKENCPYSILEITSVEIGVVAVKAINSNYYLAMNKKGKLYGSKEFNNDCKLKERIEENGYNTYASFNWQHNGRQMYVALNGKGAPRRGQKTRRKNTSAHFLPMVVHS
# [6] = test system: glycogen synthase kinase-3 (GSK3A per assay name; protocol says GSK3B); assay: GSK3 binders on small-molecule microarrays, primary screen, biochemical, small-molecule microarray, 635 nm fluorescence, GSK3A (AID 1103); details: small-molecule microarray binding, fluorescence 635 nm; higher = more signal; note: the record names both GSK3A and GSK3B
# [7] = target: Epidermal growth factor receptor (Homo sapiens) (UniProt P00533); assay: EGFR binders on small-molecule microarrays, primary screen, biochemical, small-molecule microarray, 635 nm fluorescence (AID 1104); details: EGFR binding, higher = more signal;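 note: score merges 667 nm emission intensity with spot signal to noise over triplicate slides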
# Chain of Epidermal growth factor receptor (Homo sapiens) (P00533 whole entry, looked up): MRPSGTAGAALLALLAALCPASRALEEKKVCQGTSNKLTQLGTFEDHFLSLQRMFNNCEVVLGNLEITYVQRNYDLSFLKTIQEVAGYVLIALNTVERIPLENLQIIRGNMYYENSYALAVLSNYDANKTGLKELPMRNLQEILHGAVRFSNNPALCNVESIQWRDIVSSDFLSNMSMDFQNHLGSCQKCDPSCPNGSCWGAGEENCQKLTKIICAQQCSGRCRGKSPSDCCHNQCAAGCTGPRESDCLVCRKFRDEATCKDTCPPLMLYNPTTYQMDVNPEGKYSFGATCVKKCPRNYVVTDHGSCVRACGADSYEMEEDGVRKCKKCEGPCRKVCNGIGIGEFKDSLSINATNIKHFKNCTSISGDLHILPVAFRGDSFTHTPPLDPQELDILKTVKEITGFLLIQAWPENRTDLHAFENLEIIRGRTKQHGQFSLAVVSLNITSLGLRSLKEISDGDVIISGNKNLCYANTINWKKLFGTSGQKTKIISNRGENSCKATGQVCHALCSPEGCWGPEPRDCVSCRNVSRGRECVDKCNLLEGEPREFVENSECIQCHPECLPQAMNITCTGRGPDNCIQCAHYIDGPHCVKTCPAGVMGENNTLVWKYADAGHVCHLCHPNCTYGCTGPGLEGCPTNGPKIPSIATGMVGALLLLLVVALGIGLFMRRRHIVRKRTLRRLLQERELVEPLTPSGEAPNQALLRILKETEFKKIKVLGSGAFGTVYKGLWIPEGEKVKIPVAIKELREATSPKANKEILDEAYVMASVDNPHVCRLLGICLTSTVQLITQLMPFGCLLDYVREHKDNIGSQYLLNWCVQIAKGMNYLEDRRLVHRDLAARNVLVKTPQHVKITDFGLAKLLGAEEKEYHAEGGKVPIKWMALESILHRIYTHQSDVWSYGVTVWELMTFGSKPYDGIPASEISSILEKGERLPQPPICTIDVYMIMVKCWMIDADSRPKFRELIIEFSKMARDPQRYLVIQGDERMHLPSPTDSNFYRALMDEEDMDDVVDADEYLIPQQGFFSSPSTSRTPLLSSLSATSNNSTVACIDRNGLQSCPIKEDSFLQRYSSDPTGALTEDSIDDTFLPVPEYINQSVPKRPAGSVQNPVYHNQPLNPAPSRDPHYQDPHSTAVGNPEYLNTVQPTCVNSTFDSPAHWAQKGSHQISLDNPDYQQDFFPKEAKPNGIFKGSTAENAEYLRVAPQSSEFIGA
# [8] = target: Follistatin-related protein 3 (Homo sapiens) (UniProt O95633); assay: FSTL3 binders on small-molecule microarrays, primary screen, biochemical, small-molecule microarray, 635 nm fluorescence (AID 1105); details: FSTL3 binding, higher = more signal;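 note: score merges emission near 667 nm and signal to noise per printed spot across three slides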
# Chain of Follistatin-related protein 3 (Homo sapiens) (O95633 whole entry, looked up): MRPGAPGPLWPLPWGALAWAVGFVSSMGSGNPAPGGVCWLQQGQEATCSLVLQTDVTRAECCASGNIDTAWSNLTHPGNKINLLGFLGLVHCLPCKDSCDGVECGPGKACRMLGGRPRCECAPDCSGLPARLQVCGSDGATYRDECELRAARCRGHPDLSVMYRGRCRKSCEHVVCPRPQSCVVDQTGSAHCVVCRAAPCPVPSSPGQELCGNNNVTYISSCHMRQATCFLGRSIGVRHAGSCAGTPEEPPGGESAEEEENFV
# [9] = target: Dickkopf-related protein 1 (Homo sapiens) (UniProt O94907); assay: DKK1 binders on small-molecule microarrays, primary screen, biochemical, small-molecule microarray, 635 nm fluorescence scan (AID 1106); details: DKK1 binding, higher = more signal;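 note: score merges emission near 667 nm with signal to noise over three replicate slides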
# Chain of Dickkopf-related protein 1 (Homo sapiens) (O94907 whole entry, looked up): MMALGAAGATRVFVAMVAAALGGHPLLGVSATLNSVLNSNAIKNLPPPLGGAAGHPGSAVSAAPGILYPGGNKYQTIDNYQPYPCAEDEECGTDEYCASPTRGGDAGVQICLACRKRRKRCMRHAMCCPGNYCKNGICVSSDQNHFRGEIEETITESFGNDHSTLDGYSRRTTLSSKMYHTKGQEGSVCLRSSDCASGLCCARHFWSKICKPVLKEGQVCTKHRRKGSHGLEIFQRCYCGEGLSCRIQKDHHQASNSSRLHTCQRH
# [10] = test system: Inhibin beta A chain (activin A); assay: INHBA (activin A) binders on microarrays, primary screen, biochemical, small-molecule microarray, 635 nm fluorescence scan (AID 1107); details: small-molecule microarray binding, higher = more signal;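 note: mouse activin A protein probed at 4.33 µg/mL on printed slides; score merges bound-protein fluorescence near 667 nm with spot signal-to-noise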
structure (smiles),measurement,setting,value
C=C(CCCC)/C(=C/C[C@@H](OC(C)=O)c1ccc(OCCO)cc1)c1cnc2ccccc2c1,composite z-score,[1],0.619
same,composite z-score,[2],-0.12
same,composite z-score,[3],0.149
same,z-score,[4],-0.27 (inactive)
same,composite z-score,[5],0.628
same,composite z-score,[6],-0.174
same,composite z-score,[7],0.401
same,composite z-score,[8],1.12
same,composite z-score,[9],0.698
same,composite z-score,[10],1.53
COC(=O)[C@@]1(Cc2ccc(F)cc2)[C@H]2c3cc(C(=O)N(C)C)n(Cc4ccc(Cl)c(C(F)(F)F)c4)c3C[C@H]2CN1C(=O)c1ccccc1,composite z-score,[1],0.546
same,composite z-score,[2],1.6
same,composite z-score,[3],1.46
same,z-score,[4],-2.25 (inactive)
same,composite z-score,[5],0.336
same,composite z-score,[6],1.31
same,composite z-score,[7],0.175
same,composite z-score,[8],0.923
same,composite z-score,[9],-0.473
same,composite z-score,[10],0.651
COCCOC(=O)N1C(=O)[C@@]2(c3cc(C#CCC(C(=O)OC)C(=O)OC)ccc31)[C@H](c1ccccc1OCCO)N1[C@H](c3ccccc3)[C@H](c3ccccc3)OC(=O)[C@H]1[C@@H]2C(=O)NC[C@H](O)c1ccccc1,composite z-score,[1],1.36
same,composite z-score,[2],0.877
same,composite z-score,[3],0.326
same,z-score,[4],3.84 (inactive)
same,composite z-score,[5],1.05
same,composite z-score,[6],1.29
same,composite z-score,[7],1.17
same,composite z-score,[8],1.23
same,composite z-score,[9],0.66
same,composite z-score,[10],0.619
COc1ccc([Si](C)(C)[C@H]2[C@H](CC(=O)N3Cc4ccccc4C[C@H]3CO)O[C@@]3(C(=O)N(Cc4cccc(N5CCC5=O)c4)c4ccccc43)[C@@H]2C)cc1,composite z-score,[1],1.31
same,composite z-score,[2],-0.293
same,composite z-score,[3],-0.325
same,z-score,[4],-0.205 (inactive)
same,composite z-score,[5],1.05
same,composite z-score,[6],0.716
same,composite z-score,[7],1.19
same,composite z-score,[8],1.42
same,composite z-score,[9],1.26
same,composite z-score,[10],0.962
Cc1ccc(N2C(=O)c3ccccc3[C@@H](C(=O)NC3CC3)[C@@H]2c2ccc(CO)cc2)nc1,composite z-score,[1],1.24
same,composite z-score,[2],-0.201
same,composite z-score,[3],0.908
same,z-score,[4],0.942 (inactive)
same,composite z-score,[5],-1.5
same,composite z-score,[6],-0.968
same,composite z-score,[7],-1.58
same,composite z-score,[8],-1.38
same,composite z-score,[9],-2.23
same,composite z-score,[10],-0.314
CCCCC(CC)C(O)C1C=CC2C(=O)N(Cc3ccccc3)C(=O)C2N1n1cnnc1 (stereo not given),composite z-score,[1],-0.503
same,composite z-score,[2],0.197
same,composite z-score,[3],0.552
same,z-score,[4],-0.44 (inactive)
same,composite z-score,[5],-0.0566
same,composite z-score,[6],-0.0058
same,composite z-score,[7],-0.286
same,composite z-score,[8],0.0568
same,composite z-score,[9],-0.691
same,composite z-score,[10],0.82
O=C1C2C=CC(C(O)c3cc(C(F)(F)F)cc(C(F)(F)F)c3)N(n3cnnc3)C2C(=O)N1Cc1ccccc1 (stereo not given),composite z-score,[1],0.716
same,composite z-score,[2],-0.0958
same,composite z-score,[3],0.531
same,z-score,[4],-0.27 (inactive)
same,composite z-score,[5],-0.409
same,composite z-score,[6],-0.261
same,composite z-score,[7],-0.165
same,composite z-score,[8],-0.103
same,composite z-score,[9],-1.17
same,composite z-score,[10],-0.301
C=CCNC(=O)[C@H]1[C@@H]2C(=O)O[C@@H](c3ccccc3)[C@@H](c3ccccc3)N2[C@@H](c2ccccc2OCCO)[C@]12C(=O)Nc1ccc(C#CCCO)cc12,composite z-score,[1],0.932
same,composite z-score,[2],-0.0856
same,composite z-score,[3],0.784
same,z-score,[4],-0.411 (inactive)
same,composite z-score,[5],1.66
same,composite z-score,[6],-1.03
same,composite z-score,[7],-0.281
same,composite z-score,[8],0.229
same,composite z-score,[9],1.97
same,composite z-score,[10],0.479
COc1ccc(C#Cc2ccc3c(c2)[C@]2(C(=O)N3)[C@H](c3ccccc3OCCO)N3[C@H](c4ccccc4)[C@H](c4ccccc4)OC(=O)[C@H]3[C@@H]2C(=O)Nc2nc3ccccc3s2)cc1,composite z-score,[1],1.64
same,composite z-score,[2],-0.0008
same,composite z-score,[3],-0.197
same,z-score,[4],-1.11 (inactive)
same,composite z-score,[5],1.09
same,composite z-score,[6],1.31
same,composite z-score,[7],0.589
same,composite z-score,[8],1.27
same,composite z-score,[9],0.62
same,composite z-score,[10],0.322
CCOC(=O)C[C@H]1[C@H](OC(=O)c2ccc(C(=O)c3ccccc3)cc2)[C@@H](NC(=O)CC(C)C)c2cc(OCCCO)ccc2N1C(=O)c1ccc2ccccc2n1,composite z-score,[1],0.366
same,composite z-score,[2],-0.0449
same,composite z-score,[3],-0.399
same,z-score,[4],-0.202 (inactive)
same,composite z-score,[5],0.811
same,composite z-score,[6],1.25
same,composite z-score,[7],0.373
same,composite z-score,[8],1.41
same,composite z-score,[9],1.09
same,composite z-score,[10],0.241
COc1ccc(CCNC(=O)[C@@H]2c3ccccc3C(=O)N(Cc3ccccc3Cl)[C@H]2c2ccc(CO)cc2)cc1,composite z-score,[1],0.489
same,composite z-score,[2],0.235
same,composite z-score,[3],0.602
same,z-score,[4],-0.153 (inactive)
same,composite z-score,[5],0.212
same,composite z-score,[6],0.412
same,composite z-score,[7],-0.0373
same,composite z-score,[8],-0.182
same,composite z-score,[9],0.0477
same,composite z-score,[10],0.674
COC(=O)C(CC#Cc1ccc2c(c1)[C@]1(C(=O)N2)[C@H](c2ccc(OCCO)cc2)N2[C@H](c3ccccc3)[C@H](c3ccccc3)OC(=O)[C@H]2[C@@H]1C(=O)N1CCc2cc(OC)c(OC)cc2C1)C(=O)OC,composite z-score,[1],1.47
same,composite z-score,[2],0.508
same,composite z-score,[3],0.381
same,z-score,[4],-0.369 (inactive)
same,composite z-score,[5],1.4
same,composite z-score,[6],1.32
same,composite z-score,[7],0.485
same,composite z-score,[8],1.41
same,composite z-score,[9],0.506
same,composite z-score,[10],1.18
COCCOC(=O)N1C(=O)[C@@]2(c3cc(C#CCCO)ccc31)[C@H](C(=O)N1CCCCCCC1)[C@H]1C(=O)O[C@H](c3ccccc3)[C@H](c3ccccc3)N1[C@@H]2c1ccc(OCCO)cc1,composite z-score,[1],1.4
same,composite z-score,[2],2.52
same,composite z-score,[3],1.49
same,z-score,[4],0.713 (inactive)
same,composite z-score,[5],0.888
same,composite z-score,[6],0.704
same,composite z-score,[7],1.59
same,composite z-score,[8],1.55
same,composite z-score,[9],1.63
same,composite z-score,[10],1.67
CCCCCN1CC=CC23O[C@@H]4/C=C\CCC(C)OC(=O)C4[C@H]2C(=O)N(C(C)CO)[C@@H]3C1=O (stereo not given in full),composite z-score,[1],-0.472
same,composite z-score,[2],-0.225
same,composite z-score,[3],-0.327
same,z-score,[4],0.304 (inactive)
same,composite z-score,[5],0.171
same,composite z-score,[6],0.0131
same,composite z-score,[7],-0.601
same,composite z-score,[8],-0.0103
same,composite z-score,[9],-0.23
same,composite z-score,[10],0.908
